Records with an inconclusive call do not appear. A call without a number means that no potency is given here. Unmarked numbers belong to inactive results. The source made the active and inactive calls. Calls come from the whole dose curve.
molecular target: D(2) dopamine receptor (Homo sapiens) (UniProt P14416); assay: Dopamine D2 receptor (DRD2) small molecule agonists, cell-based qHTS assay (AID 1963594); settings: HEK293-DRD2 cAMP HTRF, agonist mode, 30 min; series mostly up to 92.4 µM; activation: at the top concentration; note: nearly all actives have a fitted effect of over 35% in size
Sequence (P14416 whole entry, looked up): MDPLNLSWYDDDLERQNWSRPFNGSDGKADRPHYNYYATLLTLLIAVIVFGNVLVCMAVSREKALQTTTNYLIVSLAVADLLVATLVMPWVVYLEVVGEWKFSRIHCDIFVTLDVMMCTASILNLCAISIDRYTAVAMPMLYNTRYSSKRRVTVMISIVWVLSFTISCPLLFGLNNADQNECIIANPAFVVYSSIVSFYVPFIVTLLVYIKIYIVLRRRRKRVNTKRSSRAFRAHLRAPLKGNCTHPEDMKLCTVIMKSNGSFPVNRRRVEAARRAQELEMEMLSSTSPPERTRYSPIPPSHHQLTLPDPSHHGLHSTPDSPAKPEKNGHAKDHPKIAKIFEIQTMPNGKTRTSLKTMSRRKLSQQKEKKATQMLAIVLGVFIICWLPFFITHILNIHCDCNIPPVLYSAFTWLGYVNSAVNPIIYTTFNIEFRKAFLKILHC
From the text: National Center for Advancing Translational Sciences [NCATS]
Division of Preclinical Innovation [DPI]
U.S. Environmental Protection Agency [EPA]
National Institutes of Environmental Health Sciences [NIEHS]
National Toxicology Program [NTP]
U.S. Food and Drug Administration [FDA]
DRD2 is the D2 subtype of the dopamine receptor, which is coupled to Gi subtype of G protein-coupled receptor. This G protein-coupled receptor inhibits adenylyl cyclase activity. The DRD2-HEK293 cell line stably expressing D2 dopamine receptor can be used for screening agonists and antagonists of interactions between D2 and its ligands. The Hek293-DRD2 cAMP assay is based on HTRF technology. It measures changes of cAMP accumulation in response to Gi coupled GPCR activation or inhibition.
Tox21 Assay Protocol Summary:
DRD2-Hek293 cells were dispensed at 600 cells/3uL/well in 1536-well white plates using a Multidrop Dispenser. After the assay plates were incubated at a 37 C/5% CO2 incubator for 24 h, 1 uL of Ro20-1724 at final concentration of 0.1 mM was transferred to the assay plate by a Flying Reagent Dispenser. Following Ro20-1724 addition, 23 nL of compound dissolved in DMSO, positive controls or DMSO only was added to the assay plates via Wako pintool station. The assay plates were incubated at room temperature for 10 min. Next, 1 uL of NKH477 at 200nM was added into the plates. After the assay plates were incubated at room temperature for an additional 30 min, 2.5 ul/well of cAMP-d2 and 2.5 ul/well of anti-cAMP-cryptate were added respectively into the assay plates using a Flying Reagent Dispenser. The plates were incubated at room temperature for 1 h. The fluorescence intensity in the plates was measured at 340 nm excitation and 665 & 620 nm emission by an Envision plate reader.

SMILES | Potency | activation
CC(C)=CCl | inactive | 
Cc1c(OCC(F)(F)F)ccnc1CS(=O)c1nc2ccccc2[nH]1 (stereo not given) |  | -15.7% [at 42.5 µM]
Nc1ccn([C@H]2CC[C@@H](CO)O2)c(=O)n1 | inactive | 
N[C@@H](Cc1cc(I)c(Oc2ccc(O)c(I)c2)c(I)c1)C(=O)O | inactive | 
CC(=O)Nc1c(I)c(NC(C)=O)c(I)c(C(=O)O)c1I | inactive | 
C=CC(C)CCCC(C)(C)O (stereo not given) | inactive | 
COc1ccc(C(Cl)=C(c2ccc(OC)cc2)c2ccc(OC)cc2)cc1 | inactive | 
O=S1(=O)CCCO1 | inactive | 
Brc1cc(Oc2cc(Br)c(Br)c(Br)c2Br)c(Br)c(Br)c1Br | inactive | 
COc1ccc(CCC(C)=O)cc1 | inactive | 
O=C(O)Cn1c(=O)n(Cc2ccc(Br)cc2F)c(=O)c2ccc(Cl)cc21 | inactive | 
CCc1cccc(CC)c1N |  | 2.74%
Oc1ccc(Cc2ccccc2O)cc1 | inactive | 
CC12CCC(CC1)C(C)(C)O2 | inactive | 
CC(C)(CO)CO | inactive | 
Cc1ncc[nH]1 | inactive | 
Cc1occc(=O)c1O |  | 5.06%
Cc1cccc2n[nH]nc12 | inactive | 
Cc1ccc(C)c(OCCCC(C)(C)C(=O)O)c1 | inactive | 
CSc1ccc(Cl)cc1 | inactive | 

SMILES | Potency | activation
OC[C@@H](O)[C@H](O)[C@H](O)[C@@H](O)CO | inactive | 
O=c1c(-c2ccc(O)cc2)coc2cc(O)cc(O)c12 | inactive | 
CCOCCO | inactive | 
COc1cc([C@H]2Oc3cc([C@H]4Oc5cc(O)cc(O)c5C(=O)[C@@H]4O)ccc3O[C@@H]2CO)ccc1O | inactive | 
Clc1ccc(Sc2cc(Cl)c(Cl)cc2Cl)cc1 | inactive | 
Cc1ccc(S(=O)(=O)O)cc1 | inactive | 
O=C(O)CCCC[C@@H]1SC[C@@H]2NC(=O)N[C@@H]21 |  | 14.1%
COC(=O)/C=C\C(=O)OC | inactive | 
O=C1CCCCCCCCCCC1 | inactive | 
CCCOCC(C)O (stereo not given) | inactive | 
c1ccc2[nH]ccc2c1 | inactive | 
CC(=O)O[C@]1(C(C)=O)CC[C@H]2[C@@H]3C=C(Cl)C4=CC(=O)CC[C@]4(C)[C@H]3CC[C@@]21C | inactive | 
CCC[C@H](N[C@@H](C)C(=O)N1[C@H](C(=O)O)C[C@@H]2CCCC[C@@H]21)C(=O)OCC | inactive | 
Cc1ccc2ncccc2c1 | inactive | 
O=c1cc[nH]c(=S)[nH]1 | inactive | 
c1ccc2ccccc2c1 | inactive | 
O=C(c1cc(O)c(O)c(O)c1)c1ccc(O)c(O)c1O |  | -13.3% [at 42.5 µM]
CC(=O)Oc1ccc(C(c2ccc(OC(C)=O)cc2)c2ccccn2)cc1 | inactive | 
Cc1cccc(O)c1C | inactive | 
CC(=O)Nc1ccc(CC(=O)O)cc1 | inactive | 
